# Unmarked numbers belong to inactive results. Calls follow the shape of the dose curve; as a rule, active = well fitted inhibition curve with a large enough effect; inconclusive = small, poorly fitted or top-dose-only effect; inactive = flat fitted curve, though single readings scatter.
# System: Nanoluciferase (engineered Oplophorus gracilirostris luciferase)
# Test: Primary Nanoluciferase (NLuc) qHTS assay for identification of artifact compounds. (AID 1845222)
# Details: NLuc-conditioned medium, Nano-Glo luminescence, 5 min; series mostly up to 54.1 µM; activity, negative = inhibition: at the top concentration
# Text: PI: Alexander Tropsha Ph.D.
# UNC Eshelman School of Pharmacy
# University of North Carolina, Chapel Hill, North Carolina
# Hits from high-throughput screening (HTS) of chemical libraries are often false positives due to their interference with the assay detection technology. In response to this problem, we generated the largest publicly available library of chemical liabilities and developed a free webtool to predict HTS artifacts, both of which are described herein. More specifically, we generated, curated, and integrated HTS datasets for thiol reactivity, redox activity, and luciferase (firefly and nano) activity. Using these curated datasets, we developed and validated several Quantitative Structure-Interference Relationship (QSIR) models to predict nuisance behavior. […] These models were employed for virtual profiling of the National Center for Advancing Translational Science's (NCATS) in-house library, and 256 compounds for each assay were selected for the experimental validation of nuisance behavior. The BA for these external predictions ranged from 58 to 78% for compounds within the applicability domains of the models. […] The models developed in this study, along with aggregation models previously developed by our group (SCAM Detective) were implemented in "Liability Predictor," an online tool which may be used as part of chemical library design or for triaging HTS hits. Both the models and the curated datasets are publicly available at https://liability.mml.unc.edu/.
# SEQUENCE No. (e.g., 1, 2, 3, etc.); […] (e.g., Cells, Incubation, Reagent, etc.); VALUE; DESCRIPTION.
# 1; Reagent; 2 uL; Nanoluciferase media.
# 2; Compounds and control; 16 nL; Kalypsis pin tool (Wako USA) equipped with a 1536-well pin head.
# 4; Reagent; 2 uL; Luciferase enzyme.
# 6; Detection; Luminescence, ViewLux microplate reader.
# NOTES (numbers refer to Sequence numbers above)
# 1. Medium was collected from the culture flasks of NLuc-expressing S16 cells (80% confluent) prior to cell plating, filtered through a 0.22um filter, and frozen at -20C prior to use. Media was diluted (1:55) and 2 uL was dispensed into all wells of a 1536-well assay plate (solid-bottom white plate; Greiner Bio One, Monroe, NC).
# 2. A Wako Pin-tool (Wako Automation, Richmond, VA) was used to transfer 16 nL of compounds (consisting of 7-plates in qHTS format, final concentration range 18.3 nM to 114 uM) or control Cilnidipine (final concentration range 623 nM to 80 uM).
# 3. 15 min. incubation at room temperature protected from light.
# 4. 2 uL of NLuc substrate (1:100 in Nano-Glo luciferase buffer; Nano-Glo luminescence assay, Promega, Madison, WI) was dispensed for a final assay volume of 4 uL.
# 5. Plates were centrifuged (121xg, 15 seconds) and incubated for 5 minutes.
# 6. Samples were read for luminescence on a ViewLux CCD imager (PerkinElmer). Data were normalized to no-enzyme (0% activity) and no-inhibitor (DMSO; 100%) controls and the resulting percent inhibition data were fitted to a 4-parameter Hill equation using NCATS in-house software.
row,SMILES,"activity, negative = inhibition"
1,CC(=O)O[C@@H]1C[C@@H](C)[C@](O)(CCC2=CC(=O)OC2)[C@@]2(C)CCCC(C)(C)C12 (stereo not given in full),1.69%
2,CCCCC(=O)N1c2ccccc2NC2=C(C(=O)CCC2)C1c1ccccc1Cl (stereo not given),-19.9%
3,CCc1cccc2c3c([nH]c12)[C@@](CC)(CC(=O)O)OCC3,-7.45%
4,COC(=O)C1=CO[C@@H](O[C@@H]2O[C@H](CO)[C@@H](O)[C@H](O)[C@H]2O)[C@@H]2[C@@H](C(=O)O)CC[C@H]12,-1.58% [at 25.7 µM]
5,CC1=C[C@H]2[C@@H](CC1=O)[C@H](C)C[C@H](O)[C@H]2C(C)C,-7.37%
6,CC1(C)CC[C@]2(C(=O)O)CC[C@]3(C)C(=CCC4[C@@]5(C)CC[C@H](O[C@H]6O[C@H](C(=O)O)[C@@H](O)[C@H](O[C@@H]7O[C@H](CO)[C@H](O)[C@H](O)[C@H]7O)[C@H]6O)C(C)(C)C5CC[C@]43C)[C@@H]2C1 (stereo not given in full),2.24% [at 11.6 µM]
7,COC(=O)C(CC1CCCC1)c1ccc(S(C)(=O)=O)cc1 (stereo not given),-0.647%
8,C=C1CC2C(C)(CCC(=O)O)C(C(C)(C)O)CCC2(C)C2(C(=O)OC)C(=O)C(C)(O)C(=O)C12C (stereo not given),-2.98% [at 25.7 µM]
9,CCOC(=O)COc1ccc2c(c1)C[C@@H](NC[C@H](O)c1cccc(Cl)c1)CC2,3.45%
10,CC1=CC2=C(C)C(=O)[C@](C)(O)[C@H](O)C2=CO1,0.309%
11,C[C@@H]1O[C@@H](O[C@H]2[C@@H]3C=CO[C@@H](O[C@@H]4O[C@H](CO)[C@@H](O)[C@H](O)[C@H]4O)[C@@H]3[C@@]3(CO)O[C@@H]23)[C@H](O)[C@H](OC(=O)/C=C/c2ccc(O)c(O)c2)[C@H]1O,0.0234% [at 25.7 µM]
12,C=C1C(=O)OC2CC(COC(=O)C(C)C)=C(C(C)CCCOC(C)=O)[C@@H](OC(C)=O)C12 (stereo not given in full),2.6% [at 25.7 µM]
13,CNC(=O)c1ccc2c(c1)CCO[C@H]2CCN1CCN(c2ccc(C(N)=O)cc2)CC1,1.54%
14,Cc1nc(-c2cccnc2)sc1C(=O)Nc1ccccc1-c1cn2c(CN3CCOCC3)csc2n1,-4.63%
15,CSCC1OC(n2cnc3c(=O)[nH]cnc32)C(O)C1O (stereo not given),0.463%
16,CC1=CC(=O)[C@]2(O[C@@H]3O[C@@H](C)[C@H](O)[C@@H](O)[C@H]3O)C=CO[C@@H](O[C@@H]3O[C@H](CO)[C@@H](O)[C@H](O)[C@H]3O)[C@H]12,0.205% [at 25.7 µM]
17,C=C1CC[C@H]2[C@@](C)(CCC(OC3OC(CO)C(O)C(O)C3O)[C@@]2(C)CO)C1C(=O)CC1=CCOC1=O (stereo not given in full),-1.83% [at 25.7 µM]
18,C[C@@]12CC3(S(=O)(=O)O)OC(O1)[C@]1(COC(=O)c4ccccc4)[C@H]3C[C@]21O[C@@H]1O[C@H](CO)[C@@H](O)[C@H](O)[C@H]1O,-1.25% [at 25.7 µM]
19,CN1CCN(C(=O)c2cc3cc(Cl)ccc3[nH]2)CC1,4.41%
20,CC1=C2CC(C)(C)CC2C(O)C2=C(C1)C(=O)OC2O (stereo not given),2.43%

row,SMILES,"activity, negative = inhibition"
1,C/C(=C\CC[C@H](CO)[C@@H]1CC[C@]2(C)C3=C(CC[C@@]12C)[C@@]1(C)CCC(=O)C(C)(C)C1CC3)C(=O)O (stereo not given in full),1.27% [at 25.7 µM]
2,CC(=O)NC1C(OC2CCC3(C)C(CCC4(C)C3CC=C3C5CC(C)(C)CCC5(C(=O)O)C(O)CC34C)C2(C)C)OC(CO)C(O)C1O (stereo not given),-2.06% [at 25.7 µM]
3,COC1CC(O[C@H]2CC[C@@]3(C)C(=CC[C@]4(O)C3[C@H](O)[C@@H](O)[C@]3(C)[C@@H]([C@H](C)O)CC[C@@]34O)C2)OC(C)C1OC1CC(OC)C(OC2CC(OC)C(OC3OC(C)C(OC4OC(CO)C(O)C(O)C4O)C(OC)C3O)C(C)O2)C(C)O1 (stereo not given in full),0% [at 11.6 µM]
4,CCC1(O)CC2c3cc(OC)c(OC)cc3CCN2CC1CC(C)C (stereo not given),-8.7%
5,CC(=O)NC1CC(=O)C23C(=O)NC(Cc4c[nH]c5ccccc45)C2C(C)=C(C)C(O)C3/C=C/CC(C)/C=C(/C)C(O)C1O (stereo not given),4.63% [at 25.7 µM]
6,C[C@]1(O)CC[C@@H]2C(C(=O)O)=CO[C@@H](O[C@@H]3O[C@H](CO)[C@@H](O)[C@H](O)[C@H]3O)[C@@H]21,2.26%
7,Cn1cc(CCn2cnc(-c3cnn(C)c3)c2-c2ccc(C#N)cc2)cn1,-3.13%
8,COc1ccc2c(c1)C=C1Cn3c-2c(C2CCCCC2)c2ccc(cc23)C(=O)NS(=O)(=O)N(C)CCOCCN(C)C1=O,-1.63%
9,O=C(O)Cc1cn([C@@H]2O[C@H](CO)[C@@H](O)[C@H](O)[C@H]2O[C@@H]2O[C@H](CO)[C@@H](O)[C@H](O)[C@H]2O)c2ccccc12,0% [at 25.7 µM]
10,N[C@@H](CC(=O)Nc1ccc(Oc2cc(F)c(F)cc2Br)cc1)C(=O)O,-10.3%
11,CC(C)(O)C1OC1C1=CC(=O)C2(C)OC2C1O (stereo not given),3.76%
12,CCOC(=O)c1ccc(NC2CCCCC2)c(N)c1,-0.264%
13,CC(C)=CCc1c(O)cc2oc3cc(C)cc(O)c3c2c1C,-0.0302%
14,C=CC(C)(CC/C=C(\C)C(=O)OC[C@H]1O[C@@H](OC(C)(C=C)CC/C=C(\C)C(=O)O[C@H]2[C@H](O)[C@@H](O)[C@H](OC(C)(C=C)CC/C=C(\C)C(=O)O)O[C@@H]2CO)[C@H](O)[C@@H](O)[C@@H]1O)O[C@@H]1O[C@H](CO)[C@@H](O)[C@H](O)[C@H]1O (stereo not given in full),3.18% [at 11.6 µM]
15,C=C(C(=O)O)[C@@H]1CC[C@@]2(C)CC[C@@H](O)C(=C)C2C1 (stereo not given in full),-1.68%
16,CO[C@H]1c2cc(C(C)C)c(O)c(O)c2[C@@]23CCCC(C)(C)C2[C@@H]1OC3=O (stereo not given in full),-1.06%
17,C/C=C(\C)C(=O)OC1C2(O)CC3=C4CC(=O)OC(c5ccoc5)C4(C)CCC3C(C)(C2=O)C(C(OC(C)=O)C(=O)OC)C1(C)C (stereo not given),0.0033% [at 25.7 µM]
18,CCC1OC(=O)C(C)CC(C)C(=O)/C(C)=C/C(C)C(=O)/C=C/C1(C)O (stereo not given),3.72%
19,C[C@H]1[C@H](C)CC[C@]2(C(=O)O)CC[C@]3(C)C(=CCC4[C@@]5(C)C[C@@H](O)[C@H](O)C(C)(C)C5CC[C@]43C)[C@H]12 (stereo not given in full),-2.06% [at 25.7 µM]
20,C[C@@H]1O[C@@H](OC2C(CO)OC(OCC3OC(OC(=O)[C@]45CCC(C)(C)CC4C4=CCC6[C@@]7(C)CC[C@@H](O)[C@](C)(C(=O)O)C7CC[C@@]6(C)[C@]4(C)CC5)C(O)C(O)C3O)C(O)C2O)[C@H](O)[C@H](O)[C@H]1O (stereo not given in full),3.23% [at 11.6 µM]
